Assay results: the supplement of paper PMC11732987, “Enantioselective OTUD7B fragment discovery through chemoproteomics screening and high-throughput optimisation” (Communications Chemistry, 2025)

Tests used:
Experiment in all cases: log2 ratio of Biotin-Ahx-Ub-VS probe labelling (fragment/DMSO); higher = less target engagement (more negative = stronger competition), active = hit call of the paper (q ≤ 0.05, log2 ratio ≤ -1)
Conditions in all cases: compound concentration: 200 uM; treatment time: 3 h
[1] = target: T1, USP19 (UniProt O94966)
T1 sequence (whole entry): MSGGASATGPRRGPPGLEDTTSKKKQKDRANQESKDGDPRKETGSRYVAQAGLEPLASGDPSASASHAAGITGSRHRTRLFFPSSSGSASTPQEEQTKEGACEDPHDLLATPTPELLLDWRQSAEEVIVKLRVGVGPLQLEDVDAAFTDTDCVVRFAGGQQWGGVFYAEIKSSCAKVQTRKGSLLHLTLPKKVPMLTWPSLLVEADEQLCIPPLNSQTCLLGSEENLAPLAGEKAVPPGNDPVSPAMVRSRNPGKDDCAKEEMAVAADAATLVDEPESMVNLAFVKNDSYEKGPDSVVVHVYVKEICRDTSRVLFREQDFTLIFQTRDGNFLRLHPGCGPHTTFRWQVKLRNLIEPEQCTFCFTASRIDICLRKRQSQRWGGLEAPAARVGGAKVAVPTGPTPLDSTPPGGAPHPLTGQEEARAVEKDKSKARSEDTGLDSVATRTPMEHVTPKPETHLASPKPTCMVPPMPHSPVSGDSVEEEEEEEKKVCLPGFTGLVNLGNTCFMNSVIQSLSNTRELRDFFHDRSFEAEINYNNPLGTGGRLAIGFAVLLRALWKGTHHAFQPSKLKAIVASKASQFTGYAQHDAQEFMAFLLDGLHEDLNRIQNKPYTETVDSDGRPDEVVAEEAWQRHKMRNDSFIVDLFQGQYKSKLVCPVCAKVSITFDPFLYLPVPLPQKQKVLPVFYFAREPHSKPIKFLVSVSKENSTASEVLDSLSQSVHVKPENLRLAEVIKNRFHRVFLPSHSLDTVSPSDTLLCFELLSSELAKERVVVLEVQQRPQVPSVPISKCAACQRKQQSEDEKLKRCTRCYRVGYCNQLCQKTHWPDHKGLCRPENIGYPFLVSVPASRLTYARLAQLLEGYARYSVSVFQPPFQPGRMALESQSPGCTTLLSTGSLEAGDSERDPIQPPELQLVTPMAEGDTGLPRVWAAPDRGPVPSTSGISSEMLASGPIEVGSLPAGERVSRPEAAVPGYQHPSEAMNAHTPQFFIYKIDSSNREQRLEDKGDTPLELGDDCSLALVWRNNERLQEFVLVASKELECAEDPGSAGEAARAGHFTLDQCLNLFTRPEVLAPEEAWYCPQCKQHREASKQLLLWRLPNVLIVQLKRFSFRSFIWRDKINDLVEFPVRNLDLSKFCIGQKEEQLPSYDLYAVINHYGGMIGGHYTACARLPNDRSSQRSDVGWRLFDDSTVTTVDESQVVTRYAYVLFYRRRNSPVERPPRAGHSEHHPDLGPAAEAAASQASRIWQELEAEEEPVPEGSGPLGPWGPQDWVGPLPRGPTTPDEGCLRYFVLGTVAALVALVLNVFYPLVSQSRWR
In short: (§1)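 Triplicate samples of HEK293T lysate, 495 µg each, received fragment at 200 µM or vehicle for 3 h, followed by Biotin-Ahx-Ub-VS (0.5 µM final) for 1 h. After NeutrAvidin enrichment of labelled DUBs and LysC/trypsin digestion, peptides were run by diaPASEF LC-MS/MS. The values are average log2 fragment/vehicle ratios from global-median-normalised Spectronaut label-free quantities, tested by unpaired t-test on proteins having ≥2 unique peptides.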

[2] = target: USP24 (UniProt Q9UPU5)
USP24, sequence (Q9UPU5 whole entry): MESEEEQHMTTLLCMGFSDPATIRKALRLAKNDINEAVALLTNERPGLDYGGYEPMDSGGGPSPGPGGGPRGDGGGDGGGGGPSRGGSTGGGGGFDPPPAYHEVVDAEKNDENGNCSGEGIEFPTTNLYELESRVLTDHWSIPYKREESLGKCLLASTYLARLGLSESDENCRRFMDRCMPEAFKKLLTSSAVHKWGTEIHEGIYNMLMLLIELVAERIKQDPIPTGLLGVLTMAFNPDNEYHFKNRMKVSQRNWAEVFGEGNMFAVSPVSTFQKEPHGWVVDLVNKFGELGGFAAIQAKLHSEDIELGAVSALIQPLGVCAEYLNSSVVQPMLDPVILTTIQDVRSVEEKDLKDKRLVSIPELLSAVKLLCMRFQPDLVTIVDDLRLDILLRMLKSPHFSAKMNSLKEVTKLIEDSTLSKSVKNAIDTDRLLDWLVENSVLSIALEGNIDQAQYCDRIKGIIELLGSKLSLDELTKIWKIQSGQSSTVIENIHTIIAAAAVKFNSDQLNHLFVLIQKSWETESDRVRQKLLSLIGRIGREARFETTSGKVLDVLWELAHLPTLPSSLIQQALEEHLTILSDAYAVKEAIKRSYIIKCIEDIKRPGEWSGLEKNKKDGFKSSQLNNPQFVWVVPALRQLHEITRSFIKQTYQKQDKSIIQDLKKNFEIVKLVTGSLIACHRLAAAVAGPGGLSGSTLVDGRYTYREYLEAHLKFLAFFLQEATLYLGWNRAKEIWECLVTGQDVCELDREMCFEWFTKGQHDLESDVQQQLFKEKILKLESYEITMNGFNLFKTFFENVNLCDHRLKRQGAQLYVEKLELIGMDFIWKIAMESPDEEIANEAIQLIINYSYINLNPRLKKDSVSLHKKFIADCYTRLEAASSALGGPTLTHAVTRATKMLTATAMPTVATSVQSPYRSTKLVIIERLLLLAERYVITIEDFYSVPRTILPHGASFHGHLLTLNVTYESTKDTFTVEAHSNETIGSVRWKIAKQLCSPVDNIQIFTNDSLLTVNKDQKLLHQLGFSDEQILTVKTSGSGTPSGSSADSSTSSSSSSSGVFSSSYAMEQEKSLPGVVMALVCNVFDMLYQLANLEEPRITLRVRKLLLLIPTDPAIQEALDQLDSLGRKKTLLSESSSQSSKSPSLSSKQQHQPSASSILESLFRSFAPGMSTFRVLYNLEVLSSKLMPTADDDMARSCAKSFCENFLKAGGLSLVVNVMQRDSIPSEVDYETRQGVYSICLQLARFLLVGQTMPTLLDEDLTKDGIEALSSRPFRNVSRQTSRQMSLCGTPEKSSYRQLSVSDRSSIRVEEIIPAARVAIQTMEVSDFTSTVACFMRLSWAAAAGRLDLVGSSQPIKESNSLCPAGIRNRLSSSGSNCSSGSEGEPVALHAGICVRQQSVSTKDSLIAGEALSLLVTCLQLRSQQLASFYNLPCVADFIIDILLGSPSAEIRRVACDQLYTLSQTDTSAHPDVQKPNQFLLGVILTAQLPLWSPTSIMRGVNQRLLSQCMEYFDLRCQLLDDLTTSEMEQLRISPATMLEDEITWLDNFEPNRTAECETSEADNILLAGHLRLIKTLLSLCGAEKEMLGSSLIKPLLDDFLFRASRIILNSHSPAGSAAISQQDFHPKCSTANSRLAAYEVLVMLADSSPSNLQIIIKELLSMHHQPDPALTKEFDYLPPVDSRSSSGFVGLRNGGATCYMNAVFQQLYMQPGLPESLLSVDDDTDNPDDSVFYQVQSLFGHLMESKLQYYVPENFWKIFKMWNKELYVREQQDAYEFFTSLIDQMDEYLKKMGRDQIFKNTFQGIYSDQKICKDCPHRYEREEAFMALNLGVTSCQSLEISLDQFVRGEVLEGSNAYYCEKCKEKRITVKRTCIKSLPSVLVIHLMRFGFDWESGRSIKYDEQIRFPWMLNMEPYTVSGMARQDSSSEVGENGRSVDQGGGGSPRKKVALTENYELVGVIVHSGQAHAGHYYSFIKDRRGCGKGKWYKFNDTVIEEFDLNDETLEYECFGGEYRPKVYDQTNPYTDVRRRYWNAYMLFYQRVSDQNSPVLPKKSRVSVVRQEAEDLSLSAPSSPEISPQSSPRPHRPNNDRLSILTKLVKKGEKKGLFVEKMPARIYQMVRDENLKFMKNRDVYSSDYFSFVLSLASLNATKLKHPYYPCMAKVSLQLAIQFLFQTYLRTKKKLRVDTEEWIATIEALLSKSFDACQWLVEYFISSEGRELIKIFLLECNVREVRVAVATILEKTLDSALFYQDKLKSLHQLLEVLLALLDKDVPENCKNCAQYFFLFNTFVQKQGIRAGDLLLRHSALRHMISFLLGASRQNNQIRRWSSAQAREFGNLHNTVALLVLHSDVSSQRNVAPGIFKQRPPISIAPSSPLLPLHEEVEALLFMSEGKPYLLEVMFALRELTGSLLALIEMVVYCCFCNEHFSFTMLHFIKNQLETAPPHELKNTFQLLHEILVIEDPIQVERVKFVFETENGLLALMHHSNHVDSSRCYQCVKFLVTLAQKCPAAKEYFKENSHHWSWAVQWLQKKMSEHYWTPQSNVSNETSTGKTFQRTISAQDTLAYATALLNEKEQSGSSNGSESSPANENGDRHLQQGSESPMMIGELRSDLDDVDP
In short: as §1

[3] = target: T2, USP25 (UniProt Q9UHP3)
T2 sequence (whole entry): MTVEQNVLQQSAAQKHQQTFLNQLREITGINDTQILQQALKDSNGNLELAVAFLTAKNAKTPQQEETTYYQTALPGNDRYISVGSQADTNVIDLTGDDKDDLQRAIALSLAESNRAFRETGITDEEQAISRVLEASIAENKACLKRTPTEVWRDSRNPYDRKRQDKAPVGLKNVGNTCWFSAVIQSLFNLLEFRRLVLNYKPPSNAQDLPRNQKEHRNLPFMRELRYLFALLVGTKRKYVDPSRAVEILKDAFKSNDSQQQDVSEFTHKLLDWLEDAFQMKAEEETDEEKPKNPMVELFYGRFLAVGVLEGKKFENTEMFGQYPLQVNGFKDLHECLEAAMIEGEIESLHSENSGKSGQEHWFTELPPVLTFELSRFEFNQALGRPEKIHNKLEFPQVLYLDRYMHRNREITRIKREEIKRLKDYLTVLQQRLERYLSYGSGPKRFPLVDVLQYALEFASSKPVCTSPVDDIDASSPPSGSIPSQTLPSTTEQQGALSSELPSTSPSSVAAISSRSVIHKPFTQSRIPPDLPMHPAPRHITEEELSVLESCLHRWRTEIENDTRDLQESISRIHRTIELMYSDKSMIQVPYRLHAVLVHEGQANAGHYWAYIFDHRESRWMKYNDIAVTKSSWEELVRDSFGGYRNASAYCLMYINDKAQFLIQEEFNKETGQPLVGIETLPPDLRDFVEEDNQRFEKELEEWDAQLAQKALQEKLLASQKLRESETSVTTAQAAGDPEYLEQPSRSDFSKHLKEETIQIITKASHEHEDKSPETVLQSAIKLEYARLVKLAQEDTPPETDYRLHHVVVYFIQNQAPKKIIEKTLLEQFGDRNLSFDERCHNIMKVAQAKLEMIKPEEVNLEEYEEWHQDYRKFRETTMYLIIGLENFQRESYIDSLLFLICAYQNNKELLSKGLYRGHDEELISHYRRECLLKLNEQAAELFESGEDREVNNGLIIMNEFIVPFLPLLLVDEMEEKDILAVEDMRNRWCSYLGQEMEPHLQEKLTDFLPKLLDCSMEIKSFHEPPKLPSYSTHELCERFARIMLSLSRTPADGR
In short: as §1

[4] = target: T3, USP28 (UniProt Q96RU2)
T3 sequence (whole entry): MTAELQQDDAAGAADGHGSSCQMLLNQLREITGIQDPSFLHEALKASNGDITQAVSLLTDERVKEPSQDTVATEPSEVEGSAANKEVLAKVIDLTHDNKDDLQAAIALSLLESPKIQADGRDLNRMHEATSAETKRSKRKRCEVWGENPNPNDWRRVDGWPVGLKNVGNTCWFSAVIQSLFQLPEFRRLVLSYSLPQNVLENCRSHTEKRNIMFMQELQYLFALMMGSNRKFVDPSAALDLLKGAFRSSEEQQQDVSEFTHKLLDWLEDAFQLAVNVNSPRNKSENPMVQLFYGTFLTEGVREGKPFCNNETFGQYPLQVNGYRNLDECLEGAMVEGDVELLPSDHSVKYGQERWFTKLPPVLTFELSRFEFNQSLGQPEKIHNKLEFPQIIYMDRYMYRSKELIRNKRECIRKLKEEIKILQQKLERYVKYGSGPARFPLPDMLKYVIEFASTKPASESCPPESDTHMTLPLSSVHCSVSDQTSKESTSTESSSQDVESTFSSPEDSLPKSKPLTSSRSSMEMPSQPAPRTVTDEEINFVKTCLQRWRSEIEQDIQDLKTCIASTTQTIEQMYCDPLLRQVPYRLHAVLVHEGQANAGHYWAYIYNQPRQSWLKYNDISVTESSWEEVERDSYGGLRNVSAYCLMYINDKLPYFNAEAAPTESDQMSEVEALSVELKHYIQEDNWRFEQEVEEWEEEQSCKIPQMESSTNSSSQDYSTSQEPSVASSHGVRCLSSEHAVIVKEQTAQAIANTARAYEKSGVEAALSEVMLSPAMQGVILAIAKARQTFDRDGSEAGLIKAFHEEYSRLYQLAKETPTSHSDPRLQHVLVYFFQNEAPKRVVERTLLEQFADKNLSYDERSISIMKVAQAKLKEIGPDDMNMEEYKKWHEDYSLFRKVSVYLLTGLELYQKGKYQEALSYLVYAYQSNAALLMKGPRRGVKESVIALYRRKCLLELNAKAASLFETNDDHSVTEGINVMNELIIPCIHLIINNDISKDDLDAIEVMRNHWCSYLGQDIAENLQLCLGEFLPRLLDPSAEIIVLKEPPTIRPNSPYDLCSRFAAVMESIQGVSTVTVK
In short: as §1

Measured: log2 ratio of Biotin-Ahx-Ub-VS probe labelling

COc1cccc(CN(C)C(=O)CCl)c1
inactive: [1] -0.352 | [2] -0.497 | [3] -0.669 | [4] -0.772
